Of roughly 7,900 targets only a part is listed; those with a hit were picked by preference. About 0.6% of all pairs of compound and target were hits. Unmarked numbers belong to inactive results.
Experiments:
Assay in all cases: log2 fold change, soluble protein after heating vs DMSO (PISA); higher = thermal stabilisation; K562 cells, 10 uM, 30 min; active = over 0.2 and 3.5 SD of the protein, either way, in both replicates (recomputed)
[1] = compound: NC(=O)Nc1cc(-c2cccc(F)c2)sc1C(=O)N[C@H]1CCCNC1
Outline: (§1)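 K562 cells at 2×10^6 cells/mL were exposed to 10 μM compound for 30 min, then aliquots were heated for 3 min across 48°C-58°C, pooled, and extracted in PBS containing 0.5% NP-40 at 4°C. The supernatant after 21,000xg for 90 min was taken as soluble protein and measured by TMTpro 16plex LC-MS/MS with channel sums equalised. Thermal stability is reported relative to control samples, with values from duplicates. Fold changes are given on a log2 scale.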

[2] = compound: NC(=O)c1cnc(N[C@@H]2CCCC[C@@H]2N)nc1Nc1cccc(-n2nccn2)c1
Outline: as §1

[3] = compound: NC1(c2ccc(-c3nc4ccn5c(=O)[nH]nc5c4cc3-c3ccccc3)cc2)CCC1
Outline: as §1

[4] = compound: NCC(=O)Nc1ccc(-n2nc(C(F)(F)F)cc2-c2ccc3c(ccc4ccccc43)c2)cc1
Outline: as §1

entinostat = compound: Nc1ccccc1NC(=O)c1ccc(CNC(=O)OCc2cccnc2)cc1 [entinostat]
Outline: as §1

vorinostat = compound: O=C(CCCCCCC(=O)Nc1ccccc1)NO [vorinostat]
Outline: as §1

citarinostat = compound: O=C(CCCCCCNC(=O)c1cnc(N(c2ccccc2)c2ccccc2Cl)nc1)NO [citarinostat]
Outline: as §1

silmitasertib = compound: O=C(O)c1ccc2c(c1)nc(Nc1cccc(Cl)c1)c1ccncc12 [silmitasertib]
Outline: as §1

[5] = compound: O=C1NC(=O)C(c2cnc3ccccn23)=C1c1cn2c3c(cc(F)cc13)CN(C(=O)N1CCCCC1)CC2
Outline: as §1

[6] = compound: c1cc(OCCN2CCCCC2)cc(-c2n[nH]c3ccc(-c4nnc[nH]4)cc23)c1
Outline: as §1

entospletinib = compound: c1cn2cc(-c3ccc4cn[nH]c4c3)nc(Nc3ccc(N4CCOCC4)cc3)c2n1 [entospletinib]
Outline: as §1

UniProt Q9UPN6, sequence (Q9UPN6 whole entry, looked up): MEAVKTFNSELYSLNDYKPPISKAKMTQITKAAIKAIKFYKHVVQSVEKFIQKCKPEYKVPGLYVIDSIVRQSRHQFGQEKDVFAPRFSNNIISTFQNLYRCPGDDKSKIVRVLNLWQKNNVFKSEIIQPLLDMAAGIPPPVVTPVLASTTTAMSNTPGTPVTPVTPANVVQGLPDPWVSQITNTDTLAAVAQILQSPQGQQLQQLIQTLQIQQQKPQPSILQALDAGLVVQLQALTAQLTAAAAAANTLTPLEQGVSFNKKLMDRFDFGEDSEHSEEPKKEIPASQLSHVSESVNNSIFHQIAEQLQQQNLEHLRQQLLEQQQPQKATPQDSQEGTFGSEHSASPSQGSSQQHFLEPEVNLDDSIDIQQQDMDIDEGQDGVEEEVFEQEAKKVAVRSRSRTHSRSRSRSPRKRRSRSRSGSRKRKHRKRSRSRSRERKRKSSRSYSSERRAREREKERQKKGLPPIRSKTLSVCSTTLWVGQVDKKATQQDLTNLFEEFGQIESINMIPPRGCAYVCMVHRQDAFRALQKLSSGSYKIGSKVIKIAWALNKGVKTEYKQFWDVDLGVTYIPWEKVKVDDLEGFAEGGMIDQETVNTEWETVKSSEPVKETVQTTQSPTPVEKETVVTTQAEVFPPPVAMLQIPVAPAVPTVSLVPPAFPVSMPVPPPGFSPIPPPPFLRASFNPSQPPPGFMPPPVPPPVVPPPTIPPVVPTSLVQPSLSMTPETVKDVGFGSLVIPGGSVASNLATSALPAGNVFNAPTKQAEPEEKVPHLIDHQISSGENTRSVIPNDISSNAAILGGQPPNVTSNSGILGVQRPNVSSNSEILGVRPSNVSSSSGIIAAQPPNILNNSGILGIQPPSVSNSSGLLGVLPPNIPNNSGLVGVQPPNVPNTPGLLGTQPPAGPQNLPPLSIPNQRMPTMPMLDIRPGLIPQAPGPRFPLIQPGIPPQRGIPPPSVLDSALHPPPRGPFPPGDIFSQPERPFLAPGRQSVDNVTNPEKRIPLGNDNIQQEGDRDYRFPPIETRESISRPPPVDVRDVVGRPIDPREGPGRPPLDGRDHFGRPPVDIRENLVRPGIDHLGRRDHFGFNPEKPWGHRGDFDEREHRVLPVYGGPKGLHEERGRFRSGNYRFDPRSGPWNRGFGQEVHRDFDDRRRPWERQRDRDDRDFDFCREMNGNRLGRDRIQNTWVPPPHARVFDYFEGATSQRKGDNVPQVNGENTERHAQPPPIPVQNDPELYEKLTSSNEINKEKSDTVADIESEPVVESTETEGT
UniProt P51148, sequence (P51148 whole entry, looked up): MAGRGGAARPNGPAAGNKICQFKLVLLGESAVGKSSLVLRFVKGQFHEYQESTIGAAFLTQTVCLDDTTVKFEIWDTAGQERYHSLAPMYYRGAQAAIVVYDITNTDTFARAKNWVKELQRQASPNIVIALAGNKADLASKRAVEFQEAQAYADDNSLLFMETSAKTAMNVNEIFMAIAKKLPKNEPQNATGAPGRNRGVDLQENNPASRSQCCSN
UniProt P06400, sequence (P06400 whole entry, looked up): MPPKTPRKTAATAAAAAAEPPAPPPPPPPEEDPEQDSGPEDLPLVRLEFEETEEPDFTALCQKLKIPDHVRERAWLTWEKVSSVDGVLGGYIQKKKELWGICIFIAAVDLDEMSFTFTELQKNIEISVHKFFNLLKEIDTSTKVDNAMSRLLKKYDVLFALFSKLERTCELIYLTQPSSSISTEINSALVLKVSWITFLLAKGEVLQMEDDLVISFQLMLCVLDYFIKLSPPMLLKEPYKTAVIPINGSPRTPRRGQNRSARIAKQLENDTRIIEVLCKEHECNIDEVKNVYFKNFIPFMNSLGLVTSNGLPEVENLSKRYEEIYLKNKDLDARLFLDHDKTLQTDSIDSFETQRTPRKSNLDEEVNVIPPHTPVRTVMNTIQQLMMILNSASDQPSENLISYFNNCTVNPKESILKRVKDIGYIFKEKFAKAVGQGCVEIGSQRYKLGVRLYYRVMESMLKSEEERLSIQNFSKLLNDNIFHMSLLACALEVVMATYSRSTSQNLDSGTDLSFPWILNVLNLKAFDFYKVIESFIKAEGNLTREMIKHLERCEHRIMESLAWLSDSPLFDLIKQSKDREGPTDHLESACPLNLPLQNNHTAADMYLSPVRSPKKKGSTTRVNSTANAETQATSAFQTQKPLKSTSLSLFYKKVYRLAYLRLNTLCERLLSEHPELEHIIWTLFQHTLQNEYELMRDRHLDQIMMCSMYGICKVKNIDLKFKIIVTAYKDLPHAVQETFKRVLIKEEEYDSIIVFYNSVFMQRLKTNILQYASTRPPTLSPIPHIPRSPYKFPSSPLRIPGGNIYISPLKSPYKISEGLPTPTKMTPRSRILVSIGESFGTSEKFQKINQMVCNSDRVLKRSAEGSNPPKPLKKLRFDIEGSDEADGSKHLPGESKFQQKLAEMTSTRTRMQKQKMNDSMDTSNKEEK
UniProt Q9BQY4, sequence (Q9BQY4 whole entry, looked up): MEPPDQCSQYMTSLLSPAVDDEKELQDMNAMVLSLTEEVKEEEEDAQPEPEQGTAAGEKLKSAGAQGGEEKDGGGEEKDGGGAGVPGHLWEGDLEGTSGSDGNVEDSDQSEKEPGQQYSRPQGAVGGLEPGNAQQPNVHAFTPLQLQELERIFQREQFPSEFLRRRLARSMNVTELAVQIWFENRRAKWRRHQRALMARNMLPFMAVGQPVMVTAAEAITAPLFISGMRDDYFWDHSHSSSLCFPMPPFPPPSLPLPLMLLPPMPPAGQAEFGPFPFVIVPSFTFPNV
UniProt P58004, sequence (P58004 whole entry, looked up): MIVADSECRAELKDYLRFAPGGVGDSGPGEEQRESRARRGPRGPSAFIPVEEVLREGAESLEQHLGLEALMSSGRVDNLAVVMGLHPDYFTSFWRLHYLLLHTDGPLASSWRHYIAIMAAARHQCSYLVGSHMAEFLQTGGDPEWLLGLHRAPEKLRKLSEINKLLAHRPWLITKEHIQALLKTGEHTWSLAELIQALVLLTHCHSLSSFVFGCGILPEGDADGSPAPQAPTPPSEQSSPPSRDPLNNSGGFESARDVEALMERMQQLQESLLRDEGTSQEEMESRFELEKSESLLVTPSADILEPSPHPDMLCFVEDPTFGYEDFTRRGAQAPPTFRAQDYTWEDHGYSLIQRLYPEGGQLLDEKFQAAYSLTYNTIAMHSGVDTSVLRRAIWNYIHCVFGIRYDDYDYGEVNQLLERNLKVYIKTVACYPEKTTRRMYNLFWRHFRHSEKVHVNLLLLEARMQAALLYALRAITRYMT
UniProt Q96IZ7, sequence (Q96IZ7 whole entry, looked up): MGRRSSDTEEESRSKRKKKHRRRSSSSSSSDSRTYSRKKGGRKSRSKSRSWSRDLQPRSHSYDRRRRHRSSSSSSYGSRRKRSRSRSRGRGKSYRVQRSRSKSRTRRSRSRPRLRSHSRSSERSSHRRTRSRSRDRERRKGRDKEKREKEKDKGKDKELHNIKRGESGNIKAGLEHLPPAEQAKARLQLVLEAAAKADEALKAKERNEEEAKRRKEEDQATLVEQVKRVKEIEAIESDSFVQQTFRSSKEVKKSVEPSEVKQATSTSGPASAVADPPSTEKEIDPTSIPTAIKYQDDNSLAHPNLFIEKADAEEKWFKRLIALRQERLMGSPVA
UniProt Q14493, sequence (Q14493 whole entry, looked up): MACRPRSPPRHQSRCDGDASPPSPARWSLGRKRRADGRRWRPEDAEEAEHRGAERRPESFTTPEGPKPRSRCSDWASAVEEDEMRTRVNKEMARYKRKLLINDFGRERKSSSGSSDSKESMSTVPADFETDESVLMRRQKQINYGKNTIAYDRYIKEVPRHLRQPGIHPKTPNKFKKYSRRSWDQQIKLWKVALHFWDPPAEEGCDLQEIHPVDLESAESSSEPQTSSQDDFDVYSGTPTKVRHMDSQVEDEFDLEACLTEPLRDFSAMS
UniProt Q15758, sequence (Q15758 whole entry, looked up): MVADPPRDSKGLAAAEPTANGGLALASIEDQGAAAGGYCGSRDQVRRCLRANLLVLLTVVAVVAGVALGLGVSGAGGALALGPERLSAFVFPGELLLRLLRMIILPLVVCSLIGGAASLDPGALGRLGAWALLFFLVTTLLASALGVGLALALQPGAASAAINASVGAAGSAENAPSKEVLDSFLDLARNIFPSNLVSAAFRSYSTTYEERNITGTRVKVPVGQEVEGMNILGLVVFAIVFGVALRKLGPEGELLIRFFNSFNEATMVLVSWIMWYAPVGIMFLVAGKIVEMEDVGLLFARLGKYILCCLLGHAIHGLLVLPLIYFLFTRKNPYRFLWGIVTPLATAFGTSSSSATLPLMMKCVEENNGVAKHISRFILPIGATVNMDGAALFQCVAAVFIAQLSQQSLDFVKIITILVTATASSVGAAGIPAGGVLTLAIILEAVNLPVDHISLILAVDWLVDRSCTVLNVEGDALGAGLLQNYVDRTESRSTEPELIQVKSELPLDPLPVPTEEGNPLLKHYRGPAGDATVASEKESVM
UniProt Q96EU6, sequence (Q96EU6 whole entry, looked up): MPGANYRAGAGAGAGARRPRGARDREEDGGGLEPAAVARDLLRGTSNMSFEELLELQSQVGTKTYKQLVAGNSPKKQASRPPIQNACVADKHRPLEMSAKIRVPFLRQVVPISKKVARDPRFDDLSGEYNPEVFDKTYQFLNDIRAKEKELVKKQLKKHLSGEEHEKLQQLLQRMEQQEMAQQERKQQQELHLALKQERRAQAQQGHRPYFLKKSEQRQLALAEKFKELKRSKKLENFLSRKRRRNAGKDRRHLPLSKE
UniProt Q99719, sequence (Q99719 whole entry, looked up): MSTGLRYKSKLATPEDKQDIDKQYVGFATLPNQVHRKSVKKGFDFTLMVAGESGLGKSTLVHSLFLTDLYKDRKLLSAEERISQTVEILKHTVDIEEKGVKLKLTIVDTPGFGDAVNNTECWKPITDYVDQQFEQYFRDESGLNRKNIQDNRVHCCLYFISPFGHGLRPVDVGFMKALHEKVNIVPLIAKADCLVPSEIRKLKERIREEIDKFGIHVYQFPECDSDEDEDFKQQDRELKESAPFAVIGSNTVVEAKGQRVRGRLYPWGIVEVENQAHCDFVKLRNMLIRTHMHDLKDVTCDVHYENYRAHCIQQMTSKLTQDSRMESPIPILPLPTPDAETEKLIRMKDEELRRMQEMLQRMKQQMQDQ

Row | Target | log2 fold change [1] | log2 fold change [2] | log2 fold change [3] | log2 fold change [4] | log2 fold change (entinostat) | log2 fold change (vorinostat) | log2 fold change (citarinostat) | log2 fold change (silmitasertib) | log2 fold change [5] | log2 fold change [6] | log2 fold change (entospletinib)
1 | RAC1 (UniProt P63000) | 0.093 | 0.043 | 0.018 | 0.051 | 0.047 | 0.084 | -0.087 | -0.078 | 0.065 | 0.146 | 0.026
2 | RSL1D1 (UniProt O76021) | -0.001 | 0.207 | 0.339 | 0.188 | -0.133 | -0.016 | -0.105 | 0.329 | 0.409 | -0.265 | 0.01
3 | RPL31 (UniProt P62899) | 0.042 | 0.099 | 0.26 | 0.075 | -0.079 | -0.012 | -0.09 | 0.048 | 0.104 | -0.12 | 0.098
4 | RARS2 (UniProt Q5T160) | 0.042 | -0.035 | -0.182 | -0.043 | 0.03 | 0.029 | 0.048 | 0.006 | -0.022 | -0.053 | 0
5 | SEPTIN5 (UniProt Q99719) | -0.005 | -0.012 | -0.011 | -0.004 | -0.017 | -0.001 | 0.059 | -0.038 | -0.013 | -0.021 | -0.011
6 | RIPK1 (UniProt Q13546) | 0.037 | -0.06 | -0.092 | -0.009 | 0.088 | -0.014 | -0.006 | 0.025 | 0.205 | 0.047 | 0.135
7 | SLBP (UniProt Q14493) | 0.043 | 0.051 | -0.028 | -0.005 | 0.018 | 0.085 | 0.035 | 0.007 | 0.064 | 0.035 | -0.101
8 | ROCK2 (UniProt O75116) | 0.043 | -0.044 | -0.106 | -0.017 | 0.031 | 0.08 | 0.013 | 0.096 | 0.017 | 0.06 | -0.049
9 | RB1CC1 (UniProt Q8TDY2) | 0.009 | 0.124 | 0.126 | -0.022 | 0.001 | 0.047 | 0.114 | -0.08 | -0.077 | 0.111 | -0.041
10 | RAD50 isoform 2 (UniProt Q92878) | -0.011 | -0.042 | -0.057 | -0.064 | 0.038 | -0.014 | 0.047 | -0.008 | -0.034 | 0.009 | -0.02
11 | RRP36 (UniProt Q96EU6) | 0.115 | 0.108 | 0.271 | 0.098 | -0.073 | -0.024 | -0.04 | 0.143 | 0.264 | -0.118 | 0.118
12 | RPS20 isoform 2 (UniProt P60866) | -0.012 | 0.056 | 0.151 | 0.037 | -0.029 | 0.012 | -0.091 | -0.006 | 0.072 | -0.1 | 0.064
13 | RBM26 isoform 2 (UniProt Q5T8P6) | -0.001 | 0.031 | -0.135 | -0.103 | 0.141 | 0.103 | 0.193 | -0.1 | -0.05 | 0.017 | -0.021
14 | SCAF11 (UniProt Q99590) | 0.019 | 0.073 | 0.129 | -0.003 | -0.054 | 0.12 | -0.13 | -0.038 | 0.147 | -0.29 | 0.185
15 | RHOXF2 (UniProt Q9BQY4) | 0.004 | 0.015 | 0.039 | 0.013 | -0.002 | -0.091 | 0.006 | 0.045 | -0.023 | -0.036 | 0.062
16 | RNPEP (UniProt Q9H4A4) | -0.001 | -0.093 | -0.086 | -0.027 | 0.042 | 0.033 | 0.018 | 0.031 | -0.017 | -0.033 | 0.004
17 | SESN2 (UniProt P58004) | -0.069 | -0.159 | -0.129 | -0.093 | 0.075 | 0.079 | -0.081 | 0.108 | -0.123 | 0.026 | 0.167
18 | SLC1A5 (UniProt Q15758) | -0.057 | 0.117 | 0.155 | 0.03 | -0.041 | -0.039 | -0.003 | -0.016 | -0.001 | -0.03 | -0.032
19 | SENP6 (UniProt Q9GZR1) | 0.011 | -0.009 | -0.073 | -0.023 | -0.019 | -0.021 | 0.04 | -0.118 | 0.027 | -0.049 | -0.005
20 | RSRC1 (UniProt Q96IZ7) | -0.019 | 0.162 | -0.005 | -0.013 | -0.04 | 0.022 | 0.049 | -0.275 (active) | -0.029 | -0.123 | 0.076
21 | RB1 (UniProt P06400) | 0.11 | -0.133 | -0.072 | -0.01 | 0.015 | 0.05 | 0.039 | 0.039 | -0.241 (active) | -0.038 | 0.037
22 | RALA (UniProt P11233) | -0.03 | -0.019 | 0.057 | 0.004 | -0.064 | 0.142 | 0.082 | -0.021 | 0.028 | -0.028 | -0.026
23 | SCAF8 isoform 2 (UniProt Q9UPN6) | -0.062 | -0.028 | -0.086 | -0.044 | 0.053 | 0.166 | 0.058 | -0.003 | -0.098 | -0.093 | -0.042
24 | RDH11 (UniProt Q8TC12) | -0.118 | 0.061 | -0.049 | -0.165 | 0.055 | 0.05 | 0.092 | 0.061 | -0.087 | -0.041 | 0.082
25 | RAB5C isoform 2 (UniProt P51148) | 0.092 | 0.041 | 0.017 | 0.051 | 0.007 | -0.001 | -0.004 | -0.009 | 0.049 | -0.028 | -0.006
26 | RBM25 (UniProt P49756) | 0 | 0.007 | -0.058 | -0.025 | 0.031 | 0.067 | 0.015 | 0.019 | 0.005 | -0.053 | -0.078
27 | RPS13 (UniProt P62277) | 0.058 | 0.093 | 0.246 | 0.115 | -0.062 | 0.019 | -0.121 | -0.022 | 0.091 | -0.182 | 0.148
28 | SEC23A (UniProt Q15436) | -0.004 | 0.064 | -0.066 | -0.015 | -0.035 | -0.02 | -0.044 | 0.011 | 0.024 | -0.097 | 0.106
